Source: PubChem BioAssay (NCATS)
Values joined by “and” are separate entries in the source; they are usually repeats but may differ in a detail not shown here. Equal entries are not always repeated. Inconclusive results are not listed. Active and inactive are the calls of the source. Unless noted, calls come from the whole dose curve; as a rule, active = well fitted curve in the direction sought with a large enough effect; inconclusive = small, poorly fitted or top-dose-only effect, or another doubt; inactive = no such curve, though single readings can be large; an effect the other way counts as inactive or inconclusive.

Legend:
[1] = Cell Viability - LYMP2-001 (AID 921);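 note: series mostly up to about 92 µM; 0% = DMSO only and full inhibition = tetraoctylammonium bromide control wells; nearly all actives have a fitted effect of over 70% in size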
Method in brief: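 qHTS, 1536-well; lymphoblastoid cells, 24 hr compound, 37 C; ATP by CellTiter-Glo, 30 min RT; luminescence; Hill-fit AC50.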

[2] = MultiTox-Fluor Cytotoxicity Assay - LYMP1-001 - Dead Cells (AID 946)
Method in brief: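 Cytotoxicity as increased dead-cell protease fluorescence (bis-AAF-R110, 485/520 nm), read 60 min after MultiTox-Fluor reagent. Human lymphoblastoid line exposed 16 h; Hill-fitted AC50, with DMSO as 0% and 15 uM tetraoctylammonium bromide as 100%.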

[3] = MultiTox-Fluor Cytotoxicity Assay - LYMP1-001 - Live Cells (AID 947);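 note: 0% = DMSO only and full inhibition = tetraoctylammonium bromide control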
[4] = Cell Viability - LYMP1-002 - Assay at 16 hr (AID 948);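 note: 0% = DMSO alone and full effect = 92 µM tetraoctylammonium bromide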
Method in brief: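 Acute cytotoxicity is scored as a concentration-dependent fall in intracellular ATP in a human lymphoblastoid line (LYMP1-002) after 16 hr compound exposure at 37 C, measured by luciferase luminescence.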

[5] = MultiTox-Fluor Cytotoxicity Assay - LYMP1-002 - Live Cells (AID 955);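 note: cells exposed to compound for 16 hours; % is set by controls: 0 for no effect and ±100 for the full control effect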
Method in brief: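 Human lymphoblastoid LYMP1-002 cells, 2500/well, treated 16 h at 37 C in complete medium. Live-cell protease activity via GF-AFC fluorescence (Ex/Em 405/510) after 60 min reagent incubation; AC50 from Hill fits.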

[6] = MultiTox-Fluor Cytotoxicity Assay - LYMP1-002 - Dead Cells (AID 960); note: nearly all actives have a fitted effect of over 60% in size
Method in brief: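 Human lymphoblastoid LYMP1-002 cells, 2500/well, treated 16 h at 37 C; dead-cell protease cleavage of bis-AAF-R110 read by fluorescence (485/520); normalized to DMSO and 15 uM tetraoctylammonium bromide; AC50 from Hill fit.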

[7] = MultiTox-Fluor Cytotoxicity Assay - LYMP1-003 - Dead Cells (AID 961); note: nearly all actives have a fitted effect of over 70% in size
Method in brief: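 Dead-cell protease release, detected as bis-AAF-R110 fluorescence at 485/520 nm, was measured in LYMP1-003 cells after 16 h compound treatment at 37 C. AC50 values came from Hill-modeled qHTS curves normalized to DMSO (0%) and 15 uM tetraoctylammonium bromide (100%).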

[8] = MultiTox-Fluor Cytotoxicity Assay - LYMP1-003 - Live Cells (AID 962);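 note: cells exposed to compound for 16 hours at 37 °C; 0% = DMSO only and full loss = 92 µM tetraoctylammonium bromide; cytotoxic hits lower the live-cell protease signal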
Method in brief: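 LYMP1-003 lymphoblastoid cells, 2500/well in complete medium, treated 16 h at 37 C; live-cell protease cleavage of GF-AFC read by fluorescence (Ex/Em 405/510) after 60 min reagent; AC50 from Hill fits of concentration-response.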

[9] = Cell Viability - LYMP1-003 - Assay at 24 hr (AID 963);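 note: plate controls were DMSO only for no effect and tetraoctylammonium bromide positive control for full effect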
Method in brief: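 Human lymphoblastoid LYMP1-003 cells, 2500/well, treated 24 h at 37 C in complete medium. Viability read as intracellular ATP by CellTiter-Glo luminescence after 30 min at room temperature; AC50 from Hill-equation fits of qHTS concentration-response.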

[10] = Cell Viability - LYMP1-003 - Assay at 40 hr (AID 964); note: series mostly up to about 92 µM; % is set by controls: 0 for no effect and ±100 for the full control effect; nearly all actives have a fitted effect of over 60% in size
Method in brief: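 LYMP1-003 human lymphoblastoid cells, 2500/well, preincubated 5 h at 37 C, then treated with compound for 40 h at 37 C. Intracellular ATP read by CellTiter-Glo luminescence after 30 min at room temperature; AC50 from Hill-equation fits.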

[11] = Cell Viability - LYMP2-004 (AID 966);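 note: plate controls were DMSO only for no effect and tetraoctylammonium bromide control for full effect; nearly all actives have a fitted effect of over 65% in size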
Method in brief: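 Lymphoblastoid LYMP2-004 cells, 2500 per well, were preincubated for 5 hr and then treated with compound for 24 h at 37 C in complete medium. Viability was read as cellular ATP by CellTiter-Glo luminescence, and AC50 values were taken from Hill fits to concentration-response data.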

[12] = Cell Viability - LYMP2-005 (AID 967);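 note: series mostly up to about 92 µM; plate controls were DMSO only for no effect and 92 µM tetraoctylammonium bromide control for full effect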
Method in brief: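 qHTS viability screen in LYMP2-005 cells: 24 h at 37 C with compound, ATP luminescence via CellTiter-Glo, AC50 from Hill curves.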

[13] = Cell Viability - LYMP2-009 (AID 968);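 note: series mostly up to about 92 µM; 0% = DMSO alone and the full-kill end = tetraoctylammonium bromide at 92 µM; nearly all actives have a fitted effect of over 55% in size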
[14] = Cell Viability - LYMP2-011 (AID 969);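 note: cells exposed to compound for 24 hours; 0% = DMSO only and full inhibition = 92 µM tetraoctylammonium bromide; nearly all actives have a fitted effect of over 60% in size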
Method in brief: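 2500 cells/well in complete medium, compound-treated 24 h at 37 C. Viability read as intracellular ATP by CellTiter-Glo luminescence after 30 min at room temperature. AC50 from Hill fits of qHTS concentration-response data.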

[15] = Cell Viability - LYMP2-013 (AID 970);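 note: series mostly up to about 92 µM; 0% = DMSO only and full inhibition = tetraoctylammonium bromide control; nearly all actives have a fitted effect of over 55% in size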
Method in brief: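 Human lymphoblastoid LYMP2-013 cells, 2500/well, treated 24 h at 37 C in complete medium; viability as intracellular ATP by CellTiter-Glo luminescence after 30 min. AC50 from Hill fits of qHTS concentration-response.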

[16] = qHTS assay for small molecule agonists of the antioxidant response element (ARE) signaling pathway measured by Nrf2-dependant transcriptional activity (AID 720636; active = well fitted curve in the direction sought with a large enough effect in the repeat runs; an effect the other way counts as inactive or inconclusive;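 note: HepG2 cells with an ARE-driven luciferase reporter; % of control where 0% means no effect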)
Method in brief: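 Cells: ARE-luc HepG2 with Nrf2-responsive luciferase. Medium contained 1% dialyzed FBS. Compound exposure lasted 16 hr at 37 C and 5% CO2, followed by ONE-Glo luciferase detection.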

[17] = qHTS assay for small molecule antagonists of the retinoid-related orphan receptor gamma (ROR-gamma) signaling pathway - cell viability counter screen (AID 720652; active = well fitted curve in the direction sought with a large enough effect in the repeat runs; an effect the other way counts as inactive or inconclusive;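 note: CHO reporter cells with doxycycline-induced ROR-gamma expression; series mostly up to about 92 µM; compound exposure lasted 16 hr before ATP read; % is set by controls: 0 for no effect and ±100 for the full control effect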)
Method in brief: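 CHO cells carrying TET-inducible ROR and RORE-luciferase reporter, plated 5 hr, then dosed with compound plus doxycycline. After 16 hr at 37 C, viability read as intracellular ATP by CellTiter-Glo luminescence.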

[18] = qHTS assay for small molecule agonists of the antioxidant response element (ARE) signaling pathway measured by Nrf2-dependant transcriptional activity - cell viability counter screen (AID 720653; active = well fitted curve in the direction sought with a large enough effect in the repeat runs; an effect the other way counts as inactive or inconclusive; note: % is set by controls: 0 for no effect and ±100 for the full control effect); details: ARE-bla HepG2 viability, CellTiter-Glo ATP luminescence, 16 h; stronger effect = lower value
Method in brief: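 ARE-bla HepG2 cells treated with compounds for 16 h at 37C; this counter screen measures viability as intracellular ATP by CellTiter-Glo luminescence after 30 min at room temperature.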

[19] = qHTS assay for cell viability of HEK293 cells (AID 743288); details: ATP luminescence (CellTiter-Glo), 18 h, stronger effect = lower value; note: % is set by controls: 0 for no effect and ±100 for the full control effect; nearly all actives have a fitted effect of over 50% in size
Method in brief: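 The Tox21 protocol used parental HEK293 cells treated for 18 h at 37 C with compounds delivered by pintool; ATP-coupled luminescence after 30 min at room temperature gave viability.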

[20] = qHTS assay for cell viability of the p53RE-bla HCT-116 cell line (AID 743292); note: % is set by controls: 0 for no effect and ±100 for the full control effect; nearly all actives have a fitted effect of over 55% in size
Method in brief: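 HCT-116 p53RE-bla cells seeded 4,000/well; 5 h at 37 C; compound (DMSO) added; 16 h at 37 C; CellTiter-Glo added, 30 min RT; luminescence read.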

Measured: max response

C=CC(C)(O)CCC=C(C)C (stereo not given)
inactive: [1] | [2] | [3] | [4] | [5] | [6] | [7] | [8] | [9] | [10] | [11] | [12] | [13] | [14] | [15] | [16] | [17] | [18] 12.9% and 1.07% | [19] 5.28% and -11.2% | [20]
